According to ChEMBL document CHEMBL4513216, “Probing the Open Global Health Chemical Diversity Library for Multistage-Active Starting Points for Next-Generation Antimalarials” (ACS Infect Dis, 2020):
In all, about 69,000 compounds went through this assay and about 8,600 (12%) showed an effect of 50% or more. This excerpt belongs to a sample that is enriched for strong results.

The molecules below were run on Plasmodium berghei (assay: Screen against P. berghei liver stage (PbLuc), transformed with Luciferase, at 10uM). Settings: tested at 10 uM.
Type: functional, HepG2
With `O[C@H]1CN(CCCOc2ccccc2F)CC[C@@]12CCCO2` the INHIBITION was 6.485%. Work on `COCCN1C[C@H]2CN(Cc3cccc(OC)c3)CCN2C1=O` yielded an INHIBITION of 24.8%. `CCOC(=O)CC(c1cccc(OC)c1OC)c1c(C)[nH][nH]c1=O` (stereo not given) showed an INHIBITION of 3.6%. `COCCC(=O)N1CCCC(c2n[nH]cc2C)C1` (stereo not given) was tested, and the INHIBITION was 36%. In the case of `CCCOC(=O)c1ccc(-c2ccc(/C=C3\C(=O)NC(=N)N3C)o2)cc1`, the INHIBITION is reported as -18%. `O=C(N1CCOCC1)N1CCc2ncnc(NC3CCC3)c2CC1` showed an INHIBITION of -2.35%. `COCCNC(=O)c1ccc(C)c(-n2cccc2)c1` showed an INHIBITION of -15%. Work on `OCCN1CCN(Cc2cnc3c(-c4ccccc4)cnn3c2)CC1` yielded an INHIBITION of 44.8%. `O=C(c1cc[nH]n1)N1CCCC(c2cccc(-n3ccnc3)n2)C1` (stereo not given) was tested, and the INHIBITION was 14.4%. `O=C(CCN1CCc2c(ncn2C2CC2)C1)NC1CCCC1` gave an INHIBITION of -45.6%. `COc1cccc(CCC2CCCN(C(=O)C3=NN(C)C(=O)CC3)C2)c1` (stereo not given) gave an INHIBITION of 3.47%. `Cc1nn(C)cc1-c1cncn1CCc1ccc2c(c1)OCCO2` showed an INHIBITION of 27.6%. In the case of `CC(=O)N1CCN(C(=O)NC(C)C)CC2(CC(=O)N(C)C2)C1` (stereo not given), the INHIBITION is reported as -3.52%. With `COC(C)(C)CNC(=O)N1CCC(n2ccc(C(F)(F)F)n2)CC1` the INHIBITION was 33.7%. With `CC(C)OCC(=O)Nc1ccc(Oc2ccc3c(c2)OCO3)nc1` the INHIBITION was 29.9%. For `CCCc1nc(C)cc(N2CCNC(C(=O)Nc3ccc(C)nc3)C2)n1` (stereo not given), the INHIBITION was 46.1%. `CCCS(=O)(=O)N1C[C@@H]2CN(Cc3cnn(C)c3)CCO[C@@H]2C1` gave an INHIBITION of 65.6%. Work on `O=C(NCc1ccccn1)[C@@]12CCO[C@@H]1CCN(c1ncccn1)C2` yielded an INHIBITION of 41.2%. Molecule `Cn1cc(CC2CCN(C(=O)NCc3cccc(C(N)=O)c3)C2)cn1` (stereo not given) has an INHIBITION of -51.705%. In the case of `CCc1cnc(N2C[C@H]3CN(Cc4csc(C)n4)C(=O)[C@H]3C2)nc1`, the INHIBITION is reported as 18.5%. `c1cc(C2CCN(c3ncnc4c3CCNCC4)CC2)ccn1` gave an INHIBITION of 33.9%. With `O=C([C@H]1CCCO1)N1CC[C@H](O)[C@@H]1Cc1cccnc1` the INHIBITION was 39.4%. `CC(=O)NCC1CCN(C(=O)CCOc2ccc(C(C)C)cc2)CC1` was tested, and the INHIBITION was -39.35%. For `c1ccc(-c2ccc(C3CNCCO3)nc2)cc1` (stereo not given), the INHIBITION was 84%. Molecule `COCC(=O)N1CCCC1(C)c1nc(C)cc(O)n1` (stereo not given) has an INHIBITION of -33.4%. `CCOC(=O)CCNC(=O)c1nc(OCC)ccc1Cl` gave an INHIBITION of 6.285%. `O=C1CN(Cc2cn(C3CCN(C4CSCCSC4)CC3)nn2)CCN1` gave an INHIBITION of 65.6%. In the case of `O=C(Cc1n[nH]c2ccccc12)N1CCCCC1Cn1cccn1` (stereo not given), the INHIBITION is reported as -31.5%. `Cc1ncc(C(=O)N2CCC(C(=O)NC3CCCC3)C2)c(C)n1` (stereo not given) gave an INHIBITION of 19.3%. Work on `CC(C)c1cc(NCc2csc(N(C)C)n2)nc(N)n1` yielded an INHIBITION of 87%. `Cc1cnn(CCCNC(=O)NC(C)C(=O)Nc2ccccc2)c1` (stereo not given) was tested, and the INHIBITION was 68.8%. Molecule `Cc1ccc(OCCC(=O)N(C)CC(=O)Nc2cc(C)on2)c(C)c1` has an INHIBITION of 52.2%. For `Cn1nc(C(=O)NCc2cccnc2)c2c1CCS(=O)(=O)C2`, the INHIBITION was 73.9%. For `CCN1C[C@@H]2[C@@H](OC)CCN(S(=O)(=O)c3ccccc3)[C@@H]2C1`, the INHIBITION was 17.6%. In the case of `CN(Cc1cccc(F)c1)S(=O)(=O)N1CCOCC1`, the INHIBITION is reported as -26.1%. `Cc1ccc(C2(O)CCN(C(=O)c3ccc(S(N)(=O)=O)cc3)CC2)nc1` gave an INHIBITION of 38%. For `CC(=O)NCCNC(=O)c1nc(C2CC2)n(-c2ccccc2Cl)n1`, the INHIBITION was 8.46%. In the case of `CCOCC(=O)N1CCC(Oc2ccc(C(F)(F)F)cn2)CC1`, the INHIBITION is reported as 11.8%. Molecule `Fc1ccccc1-c1nc(CNCCn2cccn2)cs1` has an INHIBITION of -58.7%. `NC(=O)c1cccc2nc([C@H]3CCN(Cc4ccccc4F)C3)[nH]c12` showed an INHIBITION of 14.9%. `CCC(=O)N1CCC(c2nc(C)ncc2-c2ccncc2)CC1` gave an INHIBITION of 19.2%. `COc1ccc(CN2CC(O)CN(C(=O)OCC(C)C)CC2=O)cc1` (stereo not given) gave an INHIBITION of 15.4%. With `NC(=O)C1CCN(C(=O)c2ccn(-c3cccc(Cl)c3)n2)C1` (stereo not given) the INHIBITION was -1.14%. For `Cc1ccc(-c2nc(CC(=O)NCC3CCCN(C(C)C)C3)cs2)o1` (stereo not given), the INHIBITION was 38.7%. In the case of `O=S(=O)(NCC1CCN(c2cnccn2)CC1)c1ccc(F)c(Cl)c1`, the INHIBITION is reported as -54.5%. `Cn1ccc(C(=O)NCc2cccc(NC(=O)C3CCC3)c2)cc1=O` gave an INHIBITION of 61.1%. `O=C1CCOC[C@]2(CN(Cc3ccccc3)C[C@H]2c2ccccc2)N1` was tested, and the INHIBITION was 37.1%. For `Cc1cc(C(=O)N(C)Cc2cccs2)nc(N2CCOCC2)n1`, the INHIBITION was 19.3%. With `CCCc1nnc(NCCn2nc(C)c(Cl)c2C)o1` the INHIBITION was 13.7%. With `O=C(c1cnccn1)N1CCOC2(CCCN(c3ncccc3F)C2)C1` (stereo not given) the INHIBITION was 39.5%. `O=C(NCC1CCC2(CCNCC2)CO1)c1cnccn1` (stereo not given) gave an INHIBITION of 73.3%. Molecule `CNc1cc(N2CCCC2CNCc2csc(C)n2)ncn1` (stereo not given) has an INHIBITION of 29.425%. `Cc1cnc(C)c(N2CCN(CC3CCCO3)CC2)n1` (stereo not given) gave an INHIBITION of 4.93%. For `O=C1CC(c2ccc3c(c2)OCO3)c2cnn(C3CCCC3)c2N1` (stereo not given), the INHIBITION was 87.9%. `O=S1(=O)CCC(S(=O)(=O)c2cccc(S(=O)(=O)N3CCOCC3)c2)C1` (stereo not given) showed an INHIBITION of 58.9%.
